An excerpt weighted towards active compounds, which were near 8% of everything screened.
HT1080 IDH1KD tx: kills HT-1080 cells with IDH1 knockdown; HT-1080 IDH1 knockdown viability, ATP luminescence, 48 h; Potency, µM (titrated, usually from 46.1 µM), inactives show top-dose activity, negative = toxicity, usual class: cytotoxic; 360,000 tested, 2% active;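 note: 0% = DMSO wells and -100% = cell-free medium wells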
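Knockdown cells (IDH1KD HT-1080) received compounds 2 h after plating at 750 cells/well and were kept 48 h at 37 °C in 5% FBS RPMI. A CellTiter-Glo luminescence read gave % activity for curve fitting.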
KB-3-1 cytotox: KB-3-1 parental cell cytotoxicity; Potency, µM (doses to about 46.1 µM), hits mostly cytotoxic; KB-3-1 viability, CellTiter-Glo ATP luminescence, 72 h; 400,000 tested, 1.4% active; note: % is set by controls: 0 for no effect and ±100 for the full control effect; nearly all actives have a fitted effect of over 60% in size
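Luminescent ATP read-out (CellTiter-Glo) measures survival of drug-naive KB-3-1 cells after 72 h compound exposure at 37 °C. Titration series was screened from lowest to highest concentration, with DMSO vehicle plates as background controls.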
KB-V1 MDR tox: kills drug-selected multidrug resistant KB-V1 cells; KB-V1 MDR cells viability, CellTiter-Glo, 72 h; Potency, µM (titrated, usually from 46.1 µM), most hits filed as cytotoxic; 400,000 tested, 3.4% active; AID 1347076; note: % is set by controls: 0 for no effect and ±100 for the full control effect; nearly all actives have a fitted effect of over 60% in size
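Cytotoxicity via CellTiter-Glo luminescence after 72 h compound exposure at 37 degrees C. Cells: drug-selected KB-V1 line, DMEM phenol-red free plus 10% FBS. Compounds tested at multiple concentrations; normalized data fitted to concentration-effect curves.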
HT1080-NT tox: kills 2HG-producing HT-1080-NT fibrosarcoma cells; HT-1080-NT fibrosarcoma viability, CellTiter-Glo ATP luminescence, 48 h; Potency, µM (series often up to 46.1 µM), for inactives: top-dose activity, negative = less viability, usual class: cytotoxic; 360,000 tested, 1.6% active; AID 686970;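 note: NT is the 2HG producing partner of a matched IDH1 knockdown line; 0% = DMSO-treated cells and -100% = media-only wells without cells; nearly all actives have a fitted effect of over 55% in size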
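Toxicity toward the 2HG-producing NT line was scored as %Activity, normalised to DMSO and no-cell wells, from CellTiter-Glo luminescence after 48 hours' treatment.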
SW480 rerep: inducers of DNA re-replication in SW480 colon cancer cells; 340,000 tested, 1.8% active; SW480 DNA re-replication, Hoechst DNA content imaging, 48 h; Potency, µM (highest dose often 46.1 µM), inactives show at the top dose re-replication activation, most hits filed as activators; AID 624297; note: % of control where 0% means no effect; nearly all actives have a fitted effect of over 55% in size
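Readout is total intensity of Hoechst-stained nuclei, excited at 405 nm and collected at 500-530 nm. Compound treatment lasted 48 hr at 37 C in 5% CO2 before staining.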
MCF10A rerep: DNA re-replication induction in MCF 10a cells; MCF 10A DNA re-replication, Hoechst nuclear intensity, 48 h; Potency, µM (top dose mostly 46.1 µM), for inactives: at the highest dose activity, positive = re-replication, most hits filed as activators; 350,000 tested, 2.9% active; AID 624296; note: % of control where 0% means no effect; nearly all actives have a fitted effect of over 50% in size
The depositor's hits bear a star; i = inactive; u = inconclusive; x = no result given; [ ] = remark or other dose. Calls come from the whole dose curve; as a rule, active = well fitted curve in the direction sought with a large enough effect; inconclusive = small, poorly fitted or top-dose-only effect, or another doubt; inactive = no such curve, though single readings can be large; an effect the other way counts as inactive or inconclusive. Potency is the fitted concentration of half-maximal effect.

SMILES	HT1080 IDH1KD tx	KB-3-1 cytotox	KB-V1 MDR tox	HT1080-NT tox	SW480 rerep	MCF10A rerep
COc1ccc2[nH]c3c(c2c1)CCN1C(=O)N([C@@H](C)C(=O)NCc2ccc(F)cc2)C(=O)[C@]31C	0%	i	i	-1%	11%	-3%
Cc1ccc(O)c(C(=O)c2cnc3c(c2)CN(CCC(C)C)C(=O)N3)c1	u	i	i	u	15%	19%
O=C(NCCc1ccccc1)c1nccc2ccccc12	17%	i	i	17%	-2%	0%
Cc1nc(-c2ccc(NC(=O)C(C)(C)C)cc2)c(-c2ccccc2)o1	5%	i	i	3%	-6%	0%
Cc1nc(SCC(=O)NCC2CCCO2)nc(C)c1C (stereo unspecified)	14%	i	i	8%[9.24 µM]	u	-6%
CSCCC(NC(=O)c1ccc([N+](=O)[O-])cc1Cl)C(=O)OCC(=O)NCC(F)(F)F (stereo unspecified)	10%	i	u	6%	1%	3%
CC(CN1CCOCC1)C(=O)O (stereo unspecified)	4%	i	i	0%	3%	-1%
OC(CNCc1ccco1)COc1ccccc1 (stereo unspecified)	-23%	i	0.0018µM*	-6%	17%	8%
CCCCCNC(=O)C(c1ccc(OC)cc1)n1c(=O)c(-c2ccco2)nc2ccccc21 (stereo unspecified)	15µM*	u	18µM*	26µM*	x	x
Cc1cc(C)c2c(CN(Cc3ccccc3)Cc3ccccc3)cc(=O)oc2c1	-20%	i	u	-17%	x	x
O=C(CCc1ccccc1)NC(NC(=S)Nc1ccc(Br)cc1)C(Cl)(Cl)Cl (stereo unspecified)	u	i	i	18µM*	-2%	-4%
Cc1ccc(NS(=O)(=O)c2ccc3[nH]c4c(c3c2)CCCCC4)cc1	x	i	i	x	x	x
CS(=O)(=O)c1[nH]nc(-c2ccccc2Cl)c1C#N	5%	i	i	1%	-2%	5%
CCOC(=O)C1CCN(c2c(NCCCN3CCN(Cc4ccccc4)CC3)c(=O)c2=O)CC1	2%	i	i	0%	2%	1%
COc1ccc(-c2nc(-n3c(C)c(C(C)=O)c(C(C)=O)c3C)sc2C)cc1OC	6%	i	15µM*	7%	-7%	u
Clc1ccc2nc(-c3ccncc3)cc(-c3ccccc3)c2c1	11%	i	i	3%	-11%	-8%
CCCCn1c(N)c(N(Cc2ccccc2OC)C(=O)COc2ccccc2OC)c(=O)[nH]c1=O	5%	i	i	8%	-1%	-1%
N#Cc1c(N)n(-c2ccc(C(=O)O)cc2)c2nc3ccccc3nc12	10%	i	i	1%	u	18µM*
CCN(C[C@H]1N[C@@](Cc2ccccc2)(C(=O)OC)[C@H]2C(=O)N(C)C(=O)[C@@H]12)C(=O)Nc1ccc(C(F)(F)F)cc1	-2%	i	i	7%	-17%	-4%
CCN1CCN(C(=O)c2cc(-c3ccc(Cl)s3)nc3ccccc23)CC1	u	i	i	u	3%	u
CCOc1ccc(C(C(=O)NC2CCCC2)N(Cc2ccccc2)C(=O)c2nsc(Cl)c2Cl)cc1 (stereo unspecified)	-27%	21µM*	u	u	u	13%
O=C(CSc1cccc[n+]1[O-])CSc1cccc[n+]1[O-]	0.52µM*	i	u	1µM*	6.5µM*	-14%
O=C1c2ccccc2C(=O)c2[nH]c(=O)[nH]c21	6.5µM*	5.2µM*	10µM*	9.2µM*	1.3µM*	u
O=C(Nc1cccc(C(F)(F)F)c1)c1cc(-c2ccc(Cl)cc2)on1	x	i	i	x	x	x
Cc1nn(C)c2ncc(C(N)=O)c(Oc3cccnc3)c12	11%	i	i	3%	-1%	1%
SMILES	HT1080 IDH1KD tx	KB-3-1 cytotox	KB-V1 MDR tox	HT1080-NT tox	SW480 rerep	MCF10A rerep
CCOC(=O)C(C)(C)N(Cc1cccc(C)c1)S(=O)(=O)c1cccc([N+](=O)[O-])c1	-8%	16µM*	7.3µM*	-1%	-4%	5%
CCN1CCc2c(sc(NC(=O)c3ccc(C(=O)c4ccccc4)cc3)c2C(N)=O)C1	u	i	i	21µM*	3%	u
Cc1ccc2c(c1)CCCN2C(=O)c1cccs1	u	i	16µM*	-21%	u	u
CCCCCCCCN1C(=O)[C@H](CC(=O)N2CCN(C(=O)c3ccco3)CC2)C[C@@]2(C(=O)OCC)CCCC=C12	u	i	u	u	x	x
CCOC(=O)c1c(C)[nH]c(C(=O)NNC(=O)c2ccccc2F)c1C	22%	i	i	12%	2%	0%
O=c1cnnc(N/N=C/c2ccc3c(c2)OCO3)[nH]1	0%	u	7.3µM*	-2%	3%	-2%
COc1cc(C2C3=C(CCCC3=O)Nc3ccc4ncccc4c32)ccc1O (stereo unspecified)	6.5µM*	u	i	u	23µM*	15µM*
COc1ccc(CCn2c(=N)c(C(=O)NCC3CCCO3)cc3c(=O)n4cccc(C)c4nc32)cc1 (stereo unspecified)	-2%	u	u	2%	5.8µM*	2.9µM*
Cn1c(CCCNC(=O)c2ccccc2)nc2ccccc21	15%	i	i	7%	-6%	-1%
CC(C)CCNC(=O)c1ccc2c(c1)ncn2C1CCCCC1	-16%	i	13µM*	-1%	-14%	25%
Cc1ccc(C(=O)C2CCN(CC(=O)Nc3ccc4c(c3)OCCO4)CC2)cc1	-19%	i	12µM*	-8%	1%	25%
CCCCC(=O)O[C@]1(C(=O)CO)[C@H](C)C[C@H]2[C@@H]3CCC4=CC(=O)C=C[C@]4(C)[C@@]3(F)[C@@H](O)C[C@@]21C	x	x	x	x	1%	14%
S=C(Nc1ccc(Nc2ccccc2)cc1)Nc1ccccn1	16µM*	u	i	u	u	24%
O=C1/C(=C/c2ccc(O)c([N+](=O)[O-])c2)SC(=S)N1Cc1ccccc1	-19%	u	u	23µM*	-6%	u
Cc1ccc(C(C(=O)NC2CCCC2)N2CCCCC2)cc1 (stereo unspecified)	-1%	i	i	-7%	-11%	2%
CCOc1ccccc1NC(=O)CN(c1ccc(OC)c(OC)c1)S(=O)(=O)c1ccc(C)cc1	-7%	i	i	-7%	x	x
O=C(c1ccc(N2CCCCC2)c([N+](=O)[O-])c1)N1CCN(S(=O)(=O)c2ccccc2)CC1	-5%	i	i	2%	-108%	-7%
Cc1cccc(Nc2nc(-c3ccc4c(c3)OCCO4)cs2)c1	-25%	u	i	-10%	7.3µM*	14µM*

Assay outcomes deposited in PubChem by National Center for Advancing Translational Sciences (NCATS).
